Test results taken from PubChem BioAssay (EPA / NIEHS).
Records with an inconclusive call do not appear. The source made the active and inactive calls. How the source made its calls, unless noted: active means hit-call score of the fitted dose curve at least 0.9, where 1 is the maximum; inactive means score below 0.9.

Legend:
[1] = biological target: Oxysterols receptor LXR-beta (Homo sapiens) (UniProt P55055); assay: ATG_LXRb_TRANS: Attagene TRANS-FACTORIAL HepG2 Assay for human Liver X Receptor beta (LXRb) (AID 2282981; active means hit-call score of the fitted dose curve at least 0.9, where 1 is the maximum); conditions: HepG2 Attagene TRANS GAL4-LXRb reporter, mRNA
Oxysterols receptor LXR-beta (Homo sapiens), sequence (P55055 whole entry, looked up, the tested form may be a part): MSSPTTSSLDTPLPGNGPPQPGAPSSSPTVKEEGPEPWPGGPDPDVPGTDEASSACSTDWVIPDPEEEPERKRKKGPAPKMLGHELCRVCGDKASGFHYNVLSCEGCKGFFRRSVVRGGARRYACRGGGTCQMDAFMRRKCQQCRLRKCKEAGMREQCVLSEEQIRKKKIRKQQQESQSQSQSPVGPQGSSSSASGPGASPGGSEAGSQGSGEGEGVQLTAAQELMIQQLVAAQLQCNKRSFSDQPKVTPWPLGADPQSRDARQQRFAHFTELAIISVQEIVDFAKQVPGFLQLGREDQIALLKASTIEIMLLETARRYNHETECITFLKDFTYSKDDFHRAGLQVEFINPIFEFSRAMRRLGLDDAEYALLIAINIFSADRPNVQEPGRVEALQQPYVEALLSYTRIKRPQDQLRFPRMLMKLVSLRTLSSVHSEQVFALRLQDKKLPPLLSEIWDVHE
Outline: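 After 24 h chemical treatment of transfected HepG2 cells carrying exogenous NR-Gal4 chimeras, reporter mRNA was quantified by fluorescent RT-PCR and capillary electrophoresis; activity taken as increase over DMSO controls.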

[2] = ATG_M_06_TRANS: Attagene TRANS-FACTORIAL HepG2 Assay for M06 Transcription Factor (Internal Marker) (AID 2282983; active means hit-call score of the fitted dose curve at least 0.9, where 1 is the maximum); conditions: HepG2 Attagene TRANS M06 internal marker reporter
Outline: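 Human liver HepG2 cells bearing transiently transfected chimeric NR-GAL4 reporter units were treated with chemicals for 24 h. Total RNA was reverse-transcribed, reporter sequences amplified and labelled, then quantified by capillary electrophoresis. Activity was fitted upward relative to DMSO.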

[3] = ATG_M_32_TRANS: Attagene TRANS-FACTORIAL HepG2 Assay for M32 Transcription Factor (Internal Marker) (AID 2282984; active means hit-call score of the fitted dose curve at least 0.9, where 1 is the maximum); conditions: HepG2 Attagene TRANS M32 internal marker reporter
Outline: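 Internal background reporter in transfected HepG2: after 24 h chemical exposure, RNA reverse-transcribed, reporter cDNA amplified, fluorescently labelled and HpaI-cut, then sized by capillary electrophoresis. Gain of signal fitted against DMSO control.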

[4] = biological target: Nuclear receptor subfamily 4 group A member 2 (Homo sapiens) (UniProt P43354); assay: ATG_NURR1_TRANS: Attagene TRANS-FACTORIAL HepG2 Assay for human Nuclear Receptor Related Protein 1 (NURR1) (AID 2282985; active means hit-call score of the fitted dose curve at least 0.9, where 1 is the maximum); conditions: HepG2 Attagene TRANS reporter, mRNA readout
Nuclear receptor subfamily 4 group A member 2 (Homo sapiens), sequence (P43354 whole entry, looked up, the tested form may be a part): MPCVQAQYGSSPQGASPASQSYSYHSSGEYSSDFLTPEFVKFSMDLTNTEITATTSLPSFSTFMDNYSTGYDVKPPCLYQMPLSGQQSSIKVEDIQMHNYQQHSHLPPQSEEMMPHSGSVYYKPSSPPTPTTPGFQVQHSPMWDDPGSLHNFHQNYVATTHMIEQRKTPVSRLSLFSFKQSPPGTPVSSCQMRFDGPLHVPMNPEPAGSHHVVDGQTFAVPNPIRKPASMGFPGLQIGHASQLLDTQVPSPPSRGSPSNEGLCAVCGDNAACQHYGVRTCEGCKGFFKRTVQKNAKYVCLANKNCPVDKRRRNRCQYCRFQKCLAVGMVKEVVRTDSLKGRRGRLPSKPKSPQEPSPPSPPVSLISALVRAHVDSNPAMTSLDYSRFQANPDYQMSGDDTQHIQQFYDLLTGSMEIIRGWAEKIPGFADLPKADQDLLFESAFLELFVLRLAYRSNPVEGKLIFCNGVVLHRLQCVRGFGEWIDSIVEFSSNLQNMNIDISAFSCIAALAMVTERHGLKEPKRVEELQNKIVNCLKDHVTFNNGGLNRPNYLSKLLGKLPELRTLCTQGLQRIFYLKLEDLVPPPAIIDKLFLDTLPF
Outline: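 Reporter transcript induction, measured by RT-PCR with fluorescent labelling, HpaI digestion and capillary electrophoresis, after 24 hr dosing of human HepG2 cells transiently expressing an exogenous NR-Gal4 fusion with GAL4-UAS-driven reporters; DMSO as baseline.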

[5] = biological target: Transcriptional activator Myb (Homo sapiens) (UniProt P10242); assay: ATG_Myb_CIS: Attagene CIS-FACTORIAL HepG2 Assay for human Myeloblastosis (Myb) Proto-Oncogene Transcription Factor (AID 2282986); conditions: HepG2 Attagene CIS-FACTORIAL Myb reporter transcription; actives raise or lower the signal
Transcriptional activator Myb (Homo sapiens), sequence (P10242 whole entry, looked up): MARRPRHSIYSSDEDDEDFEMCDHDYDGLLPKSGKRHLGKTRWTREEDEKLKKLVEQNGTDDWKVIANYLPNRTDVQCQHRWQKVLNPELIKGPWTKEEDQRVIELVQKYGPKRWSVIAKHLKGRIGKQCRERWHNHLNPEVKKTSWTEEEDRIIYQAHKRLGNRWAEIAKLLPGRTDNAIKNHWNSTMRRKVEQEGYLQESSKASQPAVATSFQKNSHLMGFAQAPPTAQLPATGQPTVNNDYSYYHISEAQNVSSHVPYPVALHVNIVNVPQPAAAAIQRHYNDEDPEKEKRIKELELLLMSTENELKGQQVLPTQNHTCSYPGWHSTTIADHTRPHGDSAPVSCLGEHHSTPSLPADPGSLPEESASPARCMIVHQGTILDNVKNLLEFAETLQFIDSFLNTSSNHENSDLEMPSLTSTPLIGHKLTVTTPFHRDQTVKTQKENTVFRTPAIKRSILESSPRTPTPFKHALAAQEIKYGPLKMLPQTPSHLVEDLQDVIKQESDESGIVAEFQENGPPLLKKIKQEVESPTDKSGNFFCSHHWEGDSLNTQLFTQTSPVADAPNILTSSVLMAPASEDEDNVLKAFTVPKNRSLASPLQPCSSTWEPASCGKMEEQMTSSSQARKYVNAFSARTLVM
Outline: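 Reporter transcript levels, quantified by fluorescent RT-PCR and capillary electrophoresis, serve as the read-out. Transfected HepG2 cells carrying cis-promoter reporter units are dosed for 24 hours, and curves are fitted bidirectionally against DMSO controls.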

[6] = biological target: Nuclear respiratory factor 1 (Homo sapiens) (UniProt Q16656); assay: ATG_NRF1_CIS: Attagene CIS-FACTORIAL HepG2 Assay for human Nuclear Respiratory Factor 1 (NRF1) Orphan Gene (AID 2282987); conditions: HepG2 NRF1 cis-element reporter, Attagene multiplex; actives raise or lower the signal
Nuclear respiratory factor 1 (Homo sapiens), sequence (Q16656 whole entry, looked up): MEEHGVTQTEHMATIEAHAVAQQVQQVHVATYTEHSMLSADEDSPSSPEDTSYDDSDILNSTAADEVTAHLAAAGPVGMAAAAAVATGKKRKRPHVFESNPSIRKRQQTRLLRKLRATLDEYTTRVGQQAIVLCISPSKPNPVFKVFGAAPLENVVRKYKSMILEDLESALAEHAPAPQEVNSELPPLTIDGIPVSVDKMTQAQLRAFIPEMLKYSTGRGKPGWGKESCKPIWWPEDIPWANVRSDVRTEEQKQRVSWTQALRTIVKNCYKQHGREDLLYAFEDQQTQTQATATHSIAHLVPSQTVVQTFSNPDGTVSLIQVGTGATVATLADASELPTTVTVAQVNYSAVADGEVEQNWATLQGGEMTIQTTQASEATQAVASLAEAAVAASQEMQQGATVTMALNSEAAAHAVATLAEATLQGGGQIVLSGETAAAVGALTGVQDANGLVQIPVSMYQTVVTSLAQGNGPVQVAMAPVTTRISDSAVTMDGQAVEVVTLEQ
Outline: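 Multiplexed cis-reporter assay, HepG2 cells, 24 h treatment. Total RNA → oligo(dT) RT → PCR with reporter-specific primers → 6-FAM primer extension → HpaI cut → CE. Bidirectional fit vs DMSO.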

[7] = ATG_NFI_CIS: Attagene CIS-FACTORIAL HepG2 Assay for human Nuclear Factor I (NFI) (AID 2282989); conditions: HepG2 cis-regulatory reporter, NFI response element transcription; actives raise or lower the signal
Outline: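 Read-out: reporter mRNA via RT-PCR plus capillary electrophoresis with fluorescence detection. Transiently transfected HepG2 (endogenous TF activity on cis promoters), 24 h compound exposure; gain or loss of signal fitted against DMSO.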

[8] = biological target: Myc proto-oncogene protein (Homo sapiens) (UniProt P01106); assay: ATG_Myc_CIS: Attagene CIS-FACTORIAL HepG2 Assay for human Myelocytomatosis (Myc) Proto-Oncogene Transcription Factor (AID 2282990); conditions: HepG2, Attagene cis-reporter transcription factor activity; actives raise or lower the signal
Myc proto-oncogene protein (Homo sapiens), sequence (P01106 whole entry, looked up, the tested form may be a part): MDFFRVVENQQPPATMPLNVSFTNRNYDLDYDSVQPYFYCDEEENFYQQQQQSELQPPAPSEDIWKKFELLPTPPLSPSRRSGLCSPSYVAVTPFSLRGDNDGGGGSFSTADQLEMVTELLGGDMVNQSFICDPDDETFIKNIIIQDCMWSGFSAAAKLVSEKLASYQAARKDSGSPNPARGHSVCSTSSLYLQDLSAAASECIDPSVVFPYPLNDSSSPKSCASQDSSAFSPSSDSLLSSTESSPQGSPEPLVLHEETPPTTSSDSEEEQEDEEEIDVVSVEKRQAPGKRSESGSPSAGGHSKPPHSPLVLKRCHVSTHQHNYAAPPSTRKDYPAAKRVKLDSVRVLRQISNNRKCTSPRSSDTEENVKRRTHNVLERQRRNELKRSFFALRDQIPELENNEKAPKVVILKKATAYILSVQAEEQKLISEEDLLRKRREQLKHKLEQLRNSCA
Outline: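 After 24 h chemical treatment of HepG2 cells carrying multiplexed cis-regulated reporter constructs, reporter transcripts quantified by RT-PCR and capillary electrophoresis of fluorescent fragments. Gain or loss fitted against DMSO baseline.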

[9] = ATG_NRF2_ARE_CIS: Attagene CIS-FACTORIAL HepG2 Assay for human Nuclear Factor Erythroid 2 Related Factor 2 (NFR2) response to Antioxidant Response Elements (ARE) (AID 2282992); conditions: HepG2 Attagene ARE/NRF2 reporter, transcription factor activity; actives raise or lower the signal;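 on AC50: reporter mRNA level measured by RT-PCR and capillary electrophoresis fluorescence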
Outline: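 Fluorescence intensity of reporter-specific cDNA fragments, separated by capillary electrophoresis, reflects mRNA induction in transfected HepG2 cells at 24 h. Activity is fitted bidirectionally, DMSO serving as baseline.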

[10] = ATG_Oct_MLP_CIS: Attagene CIS-FACTORIAL HepG2 Assay for human Octamer-Binding Transcription Factor (Oct) (AID 2282993); conditions: HepG2 Attagene cis-factorial Oct reporter, mRNA; actives raise or lower the signal
Outline: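 Read-out: reporter mRNA via RT-PCR plus capillary electrophoresis of 6-FAM-labelled fragments. Transiently transfected HepG2, 24 h exposure, endogenous TF activity on cis elements. Gain or loss of signal fitted relative to DMSO.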

[11] = biological target: Cellular tumor antigen p53 (Homo sapiens) (UniProt P04637); assay: ATG_p53_CIS: Attagene CIS-FACTORIAL HepG2 Assay for human p53 Transcription Factor (AID 2282994); conditions: HepG2 p53 cis-element reporter, Attagene mRNA; actives raise or lower the signal
Cellular tumor antigen p53 (Homo sapiens), sequence (P04637 whole entry, looked up): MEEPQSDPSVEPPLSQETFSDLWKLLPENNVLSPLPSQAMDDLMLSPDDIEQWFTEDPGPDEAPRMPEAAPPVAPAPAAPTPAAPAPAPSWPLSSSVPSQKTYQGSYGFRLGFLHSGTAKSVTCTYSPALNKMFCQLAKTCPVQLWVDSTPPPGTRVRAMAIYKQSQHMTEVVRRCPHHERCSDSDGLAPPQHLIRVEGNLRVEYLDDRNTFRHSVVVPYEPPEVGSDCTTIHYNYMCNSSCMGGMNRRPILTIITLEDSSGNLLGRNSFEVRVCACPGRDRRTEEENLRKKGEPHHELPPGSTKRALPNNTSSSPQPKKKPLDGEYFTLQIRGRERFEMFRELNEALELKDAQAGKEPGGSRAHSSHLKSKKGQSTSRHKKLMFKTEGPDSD
Outline: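 Transiently transfected HepG2 (multiple cis reporter transcription units); exposure 24 h; reporter RNA via RT-PCR, 6-FAM extension, 2 h HpaI digest at 37 C, CE detection; DMSO baseline.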

[12] = biological target: Hepatocyte nuclear factor 4-alpha (Homo sapiens) (UniProt P41235); assay: ATG_HNF4a_TRANS: Attagene TRANS-FACTORIAL HepG2 Assay for human Hepatocyte Nuclear Factor 4 alpha (HNF4a) (AID 2282982; active means hit-call score of the fitted dose curve at least 0.9, where 1 is the maximum); conditions: HepG2 HNF4a transactivation reporter, mRNA readout
Hepatocyte nuclear factor 4-alpha (Homo sapiens), sequence (P41235 whole entry, looked up, the tested form may be a part): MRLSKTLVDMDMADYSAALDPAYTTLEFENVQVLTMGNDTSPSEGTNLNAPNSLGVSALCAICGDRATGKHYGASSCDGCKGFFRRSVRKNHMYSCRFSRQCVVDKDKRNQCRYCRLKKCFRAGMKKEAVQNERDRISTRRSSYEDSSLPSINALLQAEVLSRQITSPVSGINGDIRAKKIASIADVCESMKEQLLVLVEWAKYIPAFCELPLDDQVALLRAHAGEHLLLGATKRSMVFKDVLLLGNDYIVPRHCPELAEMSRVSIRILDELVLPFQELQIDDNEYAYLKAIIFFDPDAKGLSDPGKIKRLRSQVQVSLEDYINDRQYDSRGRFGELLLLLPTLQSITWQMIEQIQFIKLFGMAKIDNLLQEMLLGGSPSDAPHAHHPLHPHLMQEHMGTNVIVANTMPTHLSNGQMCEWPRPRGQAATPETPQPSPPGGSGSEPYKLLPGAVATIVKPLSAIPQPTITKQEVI
Outline: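 Activity of an exogenous HNF4a–Gal4 fusion scored as induced GAL4-UAS reporter transcripts after 24 h chemical exposure of transfected human HepG2 cells. Read-out via RT-PCR with 6-FAM labelling and capillary electrophoresis; rise over DMSO baseline.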

[13] = ATG_NF_kB_CIS: Attagene CIS-FACTORIAL HepG2 Assay for human Nuclear Factor Kappa B (NF-kB) (AID 2282991); conditions: HepG2 Attagene cis-factorial NF-kB reporter mRNA; actives raise or lower the signal
Outline: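 Transient MRTU transfection of human HepG2 liver cells → 24 h chemical exposure → total RNA, oligo(dT) RT → PCR, 6-FAM primer extension, HpaI digest 2 h 37 C → CE fragment analysis. Bidirectional fitting, DMSO negative control.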

[14] = BSK_3C_TissueFactor: BioMAP Diversity Plus: 3C Assay for Tissue Factor Biomarker Activity (AID 2282997); conditions: BioMAP 3C HUVEC, tissue factor biomarker readout; actives raise or lower the signal
Outline: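 Cells used were primary human umbilical vein endothelial cells. They were dosed with chemical, and after 24 h Tissue Factor was quantified by ELISA. Curves were fitted bidirectionally with DMSO as baseline.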

[15] = BSK_3C_uPAR: BioMAP Diversity Plus: 3C Assay for Urokinase-type plasminogen activator receptor (uPAR) Biomarker Activity (AID 2282998); conditions: BioMAP 3C HUVEC, uPAR biomarker ELISA; actives raise or lower the signal
Outline: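 HUVEC primary cells; 24 h post-dose; uPAR by ELISA; gain or loss of signal fitted bidirectionally vs DMSO baseline.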

[16] = BSK_3C_VCAM1: BioMAP Diversity Plus: 3C Assay for Vascular cell adhesion molecule 1 (VCAM1) Biomarker Activity (AID 2282999); conditions: BioMAP 3C HUVEC, VCAM1 ELISA, cytokine-stimulated; actives raise or lower the signal
Outline: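 Activity fitted in both directions relative to DMSO, with ELISA measurement of the surface marker on primary HUVEC (3C) at 24 h post-treatment; parallel SRB staining (0.1% SRB, TCA-fixed, 560 nm) flagged overt cytotoxicity.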

[17] = BSK_4H_Eotaxin3: BioMAP Diversity Plus: 4H Assay for Eotaxin 3 Biomarker Activity (AID 2283000); conditions: primary human endothelial cells (HUVEC); actives raise or lower the signal;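 further: CCL26 protein level quantified by ELISA in parallel with SRB cytotoxicity check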
Outline: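 Endothelial primary cells (human umbilical vein) exposed to compound for 24 h. ELISA detection of Eotaxin-3.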

Measured: AC50

O=C1C(c2[nH]c3ccc(S(=O)(=O)O)cc3c2O)=Nc2ccc(S(=O)(=O)O)cc21
not listed: [12] | [13] | [14] | [15] | [16] | [17]
inactive: all other assays above

O=C(O)CN(CCN(CC(=O)O)CC(=O)O)CCN(CC(=O)O)CC(=O)O
not listed: [6] | [14] | [15] | [16] | [17]
inactive: all other assays above

CC1CCC2CC1C2(C)C (centres undefined)
inactive: [1] | [12] | [5] | [7] | [8] | [13] | [9] | [10] | [11]

NCCCCCCN
not listed: [2] | [5] | [14] | [15] | [16] | [17]
inactive: all other assays above

C=C(C)C(=O)NCCCN(C)C
not listed: [2] | [3] | [4] | [14] | [15] | [16] | [17]
inactive: all other assays above

CC(C)C(C)(C)C(C)(C)C(C)(C)S
not listed: [3] | [14] | [15] | [16] | [17]
inactive: all other assays above

CCCCC[Si](OCC)(OCC)OCC
inactive: [1] | [2] | [5] | [6] | [7] | [8] | [13] | [9]

Sc1nc(S)nc(S)n1
not listed: [14] | [15] | [16] | [17]
inactive: all other assays above

CCCCNC(=O)NS(=O)(=O)c1ccc(N)cc1
not listed: [3] | [4] | [14] | [15] | [16] | [17]
inactive: all other assays above

O=C(OCc1ccccc1)C(=O)OCc1ccccc1
not listed: [4] | [14] | [15] | [16] | [17]
inactive: all other assays above

CCCCCCCCCCCCCCCC(=O)OC[C@H](O)[C@H]1OC(=O)C(O)=C1O
active: [9] 66.8 µM
not listed: [11] | [14] | [15] | [16] | [17]
inactive: all other assays above

CCCCCCCCCCCCCCCCCC(=O)OCC(CC)CCCC (centres undefined)
not listed: [11] | [13]
inactive: all other assays above

c1ccc(CCCc2ccccn2)cc1
not listed: [14] | [15] | [16] | [17]
inactive: all other assays above

C=COCCOCCOCCOC=C
not listed: [4] | [6] | [7] | [14] | [15] | [16] | [17]
inactive: all other assays above

Clc1nc(C(Cl)(Cl)Cl)c(Cl)c(Cl)c1Cl
active: [7] 52.4 µM | [9] 27.6 µM
inactive: [12] | [2] | [3] | [4] | [5] | [6] | [8] | [13]

CCCCCOC(=O)CCC
inactive: [1] | [3] | [5] | [6] | [7] | [8] | [9] | [10] | [11]

C=C(C)C1CCC(C)CC1O (centres undefined)
inactive: [1] | [12] | [2] | [3] | [5] | [6] | [7] | [8] | [9]

CN1[C@@H]2CC(OC(=O)[C@H](CO)c3ccccc3)C[C@H]1[C@@H]1O[C@@H]12 (some centres undefined)
inactive: [1] | [2] | [3] | [8] | [10] | [11]

CCOC(=O)c1ccccc1OC
not listed: [4] | [11] | [12] | [14] | [15] | [16] | [17]
inactive: all other assays above

CC(C)C1CCC(O)CC1 (centres undefined)
not listed: [12] | [13] | [14] | [15] | [16] | [17]
inactive: all other assays above

Fc1c(F)c(F)c(Br)c(F)c1F
not listed: [3] | [12] | [13] | [14] | [15] | [16] | [17]
inactive: all other assays above

C[C@H]1C[C@@H]2[C@H]([C@@H](O)C[C@@]3(C)[C@H]2CC[C@]3(O)C(=O)CO)[C@@]2(C)C=CC(=O)C=C12
active: [9] 26.7 µM
not listed: [3] | [4] | [12]
inactive: all other assays above

c1cc(C(c2ccc(OCC3CO3)cc2)c2ccc(OCC3CO3)cc2)ccc1OCC1CO1 (centres undefined)
active: [6] 24 µM | [7] 10.1 µM | [13] 100 µM | [10] 24.8 µM | [11] 11.8 µM
not listed: [14] | [15] | [16] | [17]
inactive: all other assays above

CC(C)=CCC/C(C)=C/COC=O
not listed: [14] | [15] | [16] | [17]
inactive: all other assays above

NCCCN1CCOCC1
inactive: [1] | [2] | [4] | [5] | [6] | [7] | [8] | [9] | [10]

Clc1cccc(Cl)n1
not listed: [2] | [4] | [14] | [15] | [16] | [17]
inactive: all other assays above

CCCCCCCCCCC(CO)CCCCCCCC (centres undefined)
inactive: [3] | [4] | [5] | [6] | [7] | [8] | [9] | [11]

NCCNCCN
not listed: [1] | [4] | [10] | [13]
inactive: all other assays above

O=C(O)Cc1cccc2ccccc12
not listed: [1] | [14] | [15] | [16] | [17]
inactive: all other assays above

CN(C)C(=N)N=C(N)N
inactive: [2] | [3] | [5] | [6] | [8] | [13] | [9] | [10] | [11]

ClCCCl
inactive: [2] | [4] | [5] | [6] | [8] | [9] | [10] | [11]
